An excerpt weighted towards active compounds, which were near 17% of everything screened.
HepG2 viability: HepG2 cytotoxicity, counter-screen for TGF-b inhibitors. HepG2 CAGA-GFP viability, ATP luminescence, 18 h. Potency, µM (top dose mostly 46.1 µM), inactives show top-dose activity change, negative = cytotoxicity, hits mostly cytotoxic. 410,000 tested, 0.76% active. AID 588856
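CellTiter-Glo luminescence gave cytotoxicity after 18 hours at 37 degrees C. The cells were HepG2 CAGA-GFP in 1% FBS DMEM, stimulated with 500 pg/mL TGF-beta after compound addition. %Activity was normalised to no-cell wells (complete cell-killing) and DMSO (no toxicity), and curves were fitted and classified.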
TGFb inhibitor: blocks TGF-b signaling; AID 588855; 410,000 tested, 1.2% active; Potency, µM (titrated, usually from 46.1 µM), for the others: at the highest dose activity, negative = inhibition, usual class: inhibitors; HepG2 CAGA-GFP TGF-b/SMAD3 reporter, GFP fluorescence, 18 h; TGF-beta stimulated, 500 pg/mL final; also: % is scaled to controls: 0 for no effect and ±100 for the full control effect; nearly all actives have a fitted effect of over 65% in size
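Using HEPG2 CAGA-GFP reporter cells at 1000 cells/well, we pinned test compounds, stimulated with recombinant TGF-beta (500 pg/mL final) and measured total well GFP after 18 h.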
DT40 TDP1 no CPT: qHTS for Inhibitors of human tyrosyl-DNA phosphodiesterase 1 (TDP1): qHTS in cells in absence of CPT; DT40 Tdp1-/- hTDP1 cells, no CPT, ATP luminescence, 48 h; Potency, µM (titrated, usually from 46.2 µM), inactives show at the highest dose activity change, negative = growth inhibition, usual class: inhibitors; 420,000 tested, 15% active; also: % is scaled to controls: 0 for no effect and ±100 for the full control effect; nearly all actives have a fitted effect of over 55% in size
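Readout: luminescence from CellTiter-Glo after 30 min in the dark at RT. Cells: DT40 Tdp1-/- with stable hTDP1, 400/well. Exposure: compounds alone, ≥48 hr, 37 °C.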
S2 tox: cell viability loss in ATXN counter-screen; S2 cells (HEK-293 line with an ATXN2-luciferase reporter) viability, CellTiter-Fluor protease fluorescence, 24 h; Potency, µM (highest dose often 56.7 µM), most hits filed as cytotoxic; 400,000 tested, 0.49% active; AID 651635; also: nearly all actives have a fitted effect of over 40% in size
TDP1 cell CPT: DT40-hTDP1 cell growth loss with CPT; chicken DT40 Tdp1-/-;hTDP1 cells + 20 nM CPT, ATP luminescence, 48 h; 420,000 tested, 12% active; Potency, µM (series often up to 46.2 µM), without a hit: at the highest dose activity change, negative = growth inhibition, usual class: inhibitors; also: % is scaled to controls: 0 for no effect and ±100 for the full control effect; nearly all actives have a fitted effect of over 55% in size
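Cell growth measured by CellTiter-Glo luminescence after a minimum 48 h, 37 C compound exposure with 20 nM CPT in Tdp1-knockout DT40 cells stably expressing hTDP1, seeded 400/well; qHTS titration format.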
ATXN2 expr inh: inhibitors of ATXN2 expression; HEK-293 ATXN2-luciferase reporter, luminescence, 24 h; Potency, µM (highest dose often 57 µM), without a hit: at the top dose activity change, negative = inhibition, hits mostly inhibitors; 360,000 tested, 0.72% active; AID 1745845; also: % is scaled to controls: 0 for no effect and ±100 for the full control effect; nearly all actives have a fitted effect of over 55% in size
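qHTS (up to 57 uM final) was run with 24 h compound exposure of reporter cells at 37 °C. Each well was multiplexed: SteadyGlo luminescence measured ATXN2-luciferase expression after a fluorogenic Gly-Phe-AFC viability readout (25 uM final).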
* hit, by the source's call; i = inactive; ? = inconclusive; . = no result given; [ ] = dose if it differs, or a comment. Calls follow the shape of the dose curve; as a rule, active = well fitted curve in the direction sought with a large enough effect; inconclusive = small, poorly fitted or top-dose-only effect, or another doubt; inactive = no such curve, though single readings can be large; an effect the other way counts as inactive or inconclusive. Potency is read from the fitted curve at half-maximal effect.

SMILES | HepG2 viability | TGFb inhibitor | DT40 TDP1 no CPT | S2 tox | TDP1 cell CPT | ATXN2 expr inh
COc1ccc(CCNCc2c(OC)ccc3ccccc23)cc1 | -54% | -2% | 13µM* | i | 13µM* | .
Cc1cccc(C)c1-n1nnnc1C(c1cccs1)N1CCC(n2c(=O)[nH]c3ccccc32)CC1 (configuration not stated) | -4% | ? | 21µM* | . | ? | ?
CC(C)N(Cc1nccn1C)C(=O)CCc1nnc(CCCc2ccccc2)o1 | -7% | -25% | ? | i | -1% | .
CCOc1ccc(CNC(=O)CCn2c(=O)oc3ccccc32)cc1 | 0% | 25% | -7% | i | 5% | 1%
O=C(Cn1c(=O)n(Cc2ccccc2)c(=O)c2sc3ccccc3c21)NCc1ccccc1Cl | 10% | 2% | ? | i | -17% | 9%
Cc1cc(-c2nc3ncccc3o2)ccc1NC(=O)c1ccccc1Br | 4% | 1% | ? | ? | -16% | 24%
CCc1cc(=O)oc2cc(C)cc(OCC(=O)N3CCC(C(=O)O)(c4ccccc4)CC3)c12 | -8% | -20% | -3% | i | -10% | 5%
C[C@@H]1CC2C3CC=C4C[C@@H](O)CC[C@]4(C)C3CC[C@]2(C)[C@H]1O (some centres not stated) | -5% | 0% | ? | i | -21% | 8%
Cc1ccc2c(c1)C1CN(C)CCC1N2C(=O)c1cn(-c2ccccc2)nc1-c1ccccc1 (configuration not stated) | -44% | ? | 16µM* | ? | ? | -11%
CN1C(=O)CN=C(c2ccccc2)c2cc([N+](=O)[O-])ccc21 | . | . | 17µM* | i | ? | 8%
Cc1nc(C)c(C(=O)NN=Cc2ccc(N(CCCl)CCCl)cc2)s1 | -6% | ? | 12µM* | i | ? | ?
CCOC(=O)[C@]12Cc3cc(Cl)ccc3[C@H]1N(Cc1ccccc1)C(=O)c1ccccc12 | -14% | ? | ? | i | 10µM* | -25%
CCOP(=O)(c1ccc(N(C)C)cc1)C(O)c1cccnc1 (configuration not stated) | 20% | 17% | 1% | i | 5% | 7%
COC(=O)CC1Oc2ccc(C)cc2-n2cc(-c3ccc(F)cc3)nc21 (configuration not stated) | -10% | 5% | 9.2µM* | i | 18µM* | -6%
COC(=O)C1=C(c2cc3ccccc3o2)C[C@@H]2CC[C@H]1N2C(=O)NCCCOC(C)C | -2% | 0% | 12µM* | i | ? | -5%
CCn1c(C)nc2cc(S(=O)(=O)Nc3ccc(C)cc3)ccc21 | -15% | -7% | ? | i | ? | 4%
C=C1C(=O)OC2C1CCC(C)C1(O)C=CC(=O)C21C (configuration not stated) | -35% | ? | 2.3µM* | 11µM* | 2.6µM* | 11µM*
CCOC(=O)c1ccc2c(c1)N(CC)C(=O)c1ccccc1S2 | -7% | -3% | ? | i | ? | .
O=C(c1cccc(C(F)(F)F)c1)C1CCCN(Cc2ncc[nH]2)C1 (configuration not stated) | -11% | -20% | -23% | i | ? | 8%
Cc1nc2cc(C(F)(F)F)ccc2n1C1CCN(Cc2nnnn2Cc2ccc3c(c2)OCO3)CC1 | -37% | ? | 16µM* | i | 29µM* | -26%
CC(C)(O)[C@@H]1C2OC(=O)[C@@H]1[C@]1(O)C[C@H]3O[C@]34C(=O)O[C@H]2[C@]14C | . | . | -7% | . | ? | .
CCOc1ccc(NC(=O)Cn2c(=O)oc3cc(S(=O)(=O)N4CCC(C)CC4)ccc32)cc1 | -47% | ? | 8.2µM* | i | 9.2µM* | ?
O=C1NC(=O)C(Cc2cccs2)C(=O)N1 | 8% | 6% | -20% | i | -24% | 26%
CC(=O)N1CCN(CC(=O)Nc2ccc(C#N)c(Cl)c2)CC1 | -1% | -15% | 3% | i | -28% | 12%[11.3 µM]
O=C(NCc1cccnc1)c1ccc(-c2ccc(F)c(F)c2)c2ccoc12 | -25% | -1% | 4.6µM* | i | 5.8µM* | ?
SMILES | HepG2 viability | TGFb inhibitor | DT40 TDP1 no CPT | S2 tox | TDP1 cell CPT | ATXN2 expr inh
O=C1NC(=O)C(=Cc2ccc(-c3ccc(F)cc3O)o2)C(=O)N1 | -34% | ? | ? | i | ? | ?
CC[N+]12CCC(CC1)C(=C(c1ccccc1)c1ccccc1)C2 | -19% | 2% | 16µM* | ? | ? | -8%
Cc1ccc(-n2nc3c(N4CCC(C(=O)NCCc5ccccc5)CC4)nnc(C)c3c2C)cc1 | -27% | ? | 5.8µM* | i | 4.6µM* | -21%
c1ccc(Nc2ccc(Nc3ccccc3)cc2)cc1 | -15% | 1% | 6.5µM* | i | ? | -7%
CC1CC(C)CN(S(=O)(=O)c2ccc3c(c2)oc(=O)n3CC(=O)N(C)Cc2ccccc2)C1 (configuration not stated) | -28% | ? | ? | i | ? | -12%
N[C@@]1(C(=O)O)CC[C@@H](C(=O)O)C1 | -13% | 1% | -5% | i | ? | -7%
Cc1sc2ncnc(N3CCN(S(=O)(=O)c4ccc(Br)cc4)CC3)c2c1C | 14% | 4% | 12µM* | i | 13µM* | -14%
CC1N=C(c2ccccc2)c2cc(Br)ccc2NC1=O (configuration not stated) | -1% | 1% | 18µM* | i | ? | -6%
CSc1ccc(CN2CCN(C(=O)Cc3ccccc3)CC2)cc1 | -41% | -17% | -20% | i | ? | .
CSCCC(c1nnnn1Cc1ccccc1)N1CCC(n2c(=O)[nH]c3ccccc32)CC1 (configuration not stated) | -16% | ? | 1.8µM* | 14µM* | 2.9µM* | ?
